# Data from PubChem BioAssay (EPA / NIEHS).
# Calls of active or inactive are those of the source. Rule for the calls: active = hit-call score of the fitted dose curve at least 0.9, where 1 is the maximum; inactive = score below 0.9.
# Experiments:
# Details in all cases: mRNA level, 48 h; actives raise or lower the signal
# [1] = read-out: Phosphatase and tensin (PTEN), PTEN (gene 5728); experiment: LTEA_HepaRG_PTEN: Life Technologies and Expression Analysis (LTEA) Assay for Phosphatase and tensin (PTEN) using HepaRG (AID 2283523)
# In short: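 Expression of PTEN is quantified in the human liver line HepaRG following two days of dosing (top concentration 100 uM, half-log dilutions, 0.5% DMSO). Values derive from bidirectional curve fitting relative to DMSO controls.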
# [2] = read-out: solute carrier (SLC22A1), SLC22A1 (gene 6580); experiment: LTEA_HepaRG_SLC22A1: Life Technologies and Expression Analysis (LTEA) Assay for solute carrier (SLC22A1) using HepaRG (AID 2283524);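 for AC50: differentiated human HepaRG liver cells in serum-free induction medium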
# In short: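 Transcript induction or suppression of SLC22A1 in human HepaRG cultures is scored after 48 h chemical treatment, with DMSO (0.5%) as baseline for bidirectional fitting. Concentrations span eight half-log points topping at 100 uM.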
# [3] = read-out: Pyruvate Dehydrogenase Kinase 4 (PDK4), PDK4 (gene 5166); experiment: LTEA_HepaRG_PDK4: Life Technologies and Expression Analysis (LTEA) Assay for Pyruvate Dehydrogenase Kinase 4 (PDK4) using HepaRG (AID 2283525)
# In short: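 Eight-point, half-log concentration series (max 100 uM, 0.5% DMSO) applied to differentiated HepaRG cells for 48 h in duplicate. Endpoint: PDK4 mRNA induction or repression by qRT-PCR against DMSO baseline.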
# [4] = read-out: NAD(P)H dehydrogenase [quinone] 1 (NQO1), NQO1 (gene 1728); experiment: LTEA_HepaRG_NQO1: Life Technologies and Expression Analysis (LTEA) Assay for NAD(P)H dehydrogenase [quinone] 1 (NQO1) using HepaRG (AID 2283526)
# In short: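 qRT-PCR read-out (Fluidigm TaqMan), normalized to three housekeeping genes, after 48 h chemical exposure of HepaRG cells. Concentrations: eight points, top 100 uM, half-log steps, 0.5% DMSO vehicle. Gain or loss of signal fitted relative to DMSO.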
# [5] = read-out: Nuclear factor erythroid 2-related factor 2 (Homo sapiens) (UniProt Q16236); experiment: LTEA_HepaRG_NFE2L2: Life Technologies and Expression Analysis (LTEA) Assay for Nuclear factor erythroid 2-related factor 2 (NFE2L2) Transcription Factor using HepaRG (AID 2283527);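 for outcome: TaqMan qRT-PCR transcript level normalised to ACTB GAPDH and POLR2A housekeeping genes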
# In short: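 Human liver HepaRG line treated in duplicate for 48 h with an eight-point series topping at 100 uM. Gene expression of NFE2L2 by qRT-PCR, bidirectionally fitted against the vehicle control.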
# [6] = read-out: succinate dehydrogenase complex iron sulfur subunit B (SDHB), SDHB (gene 6390); experiment: LTEA_HepaRG_SDHB: Life Technologies and Expression Analysis (LTEA) Assay for succinate dehydrogenase complex iron sulfur subunit B (SDHB) using HepaRG (AID 2283528)
# In short: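 A human HepaRG culture in serum-free induction medium received test chemicals for 48 h over an eight-point range capped at 100 uM. SDHB expression change was quantified by qRT-PCR.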
# [7] = read-out: Signal transducer and activator of transcription 3 (Homo sapiens) (UniProt P40763); experiment: LTEA_HepaRG_STAT3: Life Technologies and Expression Analysis (LTEA) Assay for Signal transducer and activator of transcription (STAT3) using HepaRG (AID 2283529)
# In short: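 In this transcriptional endpoint, HepaRG cultures receive test chemicals at up to 100 uM for 48 h, tested in duplicate. STAT3 mRNA is normalized to ACTB, GAPDH and POLR2A.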
# [8] = read-out: solute carrier (SLCO1B1), SLCO1B1 (gene 10599); experiment: LTEA_HepaRG_SLCO1B1: Life Technologies and Expression Analysis (LTEA) Assay for solute carrier (SLCO1B1) using HepaRG (AID 2283530)
# In short: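 SLCO1B1 transcript levels were quantified by TaqMan qRT-PCR using three housekeeping genes for normalization. This followed 48 h chemical exposure (100 uM top, half-log, 8 points, 0.5% DMSO) of HepaRG liver cells, with gain or loss fitted relative to DMSO.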
# [9] = read-out: Transforming Growth Factor (TGFA), TGFA (gene 7039); experiment: LTEA_HepaRG_TGFA: Life Technologies and Expression Analysis (LTEA) Assay for Transforming Growth Factor (TGFA) using HepaRG (AID 2283532)
# In short: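 Gene expression of TGFA was quantified by qRT-PCR after human HepaRG cells were treated for 48 h with test chemicals (eight concentrations, highest 100 uM, 0.5% DMSO). Activity in either direction was fitted relative to DMSO.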
# [10] = read-out: Transforming Growth Factor (TGFB1), TGFB1 (gene 7040); experiment: LTEA_HepaRG_TGFB1: Life Technologies and Expression Analysis (LTEA) Assay for Transforming Growth Factor (TGFB1) Transporter using HepaRG (AID 2283533)
# In short: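 TGFB1 transcript measured by qRT-PCR with normalisation to three housekeeping genes (ACTB, GAPDH, POLR2A); human HepaRG line treated in duplicate for 48 hr with an 8-point series topping at 100 uM, 0.5% DMSO vehicle, bidirectionally fitted.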
# [11] = read-out: TIMP1, TIMP1 (gene 7076); experiment: LTEA_HepaRG_TIMP1: Life Technologies and Expression Analysis (LTEA) Assay for TIMP1 using HepaRG (AID 2283534)
# In short: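 Bidirectional change in TIMP1 transcript versus 0.5% DMSO, measured by TaqMan qRT-PCR with three housekeeping genes for normalization. HepaRG human liver cells dosed 48 h in duplicate, top concentration 100 uM with half-log dilutions.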
# [12] = read-out: Tumor necrosis factor receptor 1 (TNFRSF1A), TNFRSF1A (gene 7132); experiment: LTEA_HepaRG_TNFRSF1A: Life Technologies and Expression Analysis (LTEA) Assay for Tumor necrosis factor receptor 1 (TNFRSF1A) using HepaRG (AID 2283535)
# In short: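 mRNA measured by qRT-PCR (TaqMan, Fluidigm arrays) against ACTB/GAPDH/POLR2A housekeepers after 48 h chemical exposure of HepaRG cells. Top concentration 100 uM, half-log 8-point series, duplicates; vehicle 0.5% DMSO, both fit directions.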
# [13] = read-out: Thyroid Hormone Responsive (THRSP), THRSP (gene 7069); experiment: LTEA_HepaRG_THRSP: Life Technologies and Expression Analysis (LTEA) Assay for Thyroid Hormone Responsive (THRSP) using HepaRG (AID 2283536)
# In short: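 Cell model: human HepaRG, approx. 100,000 cells/well, 0.5% DMSO vehicle. Exposure lasts 48 h; phenobarbital 1 mM serves as induction positive control. Gene expression is measured by qRT-PCR against three endogenous control genes.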
# [14] = read-out: UDP glucuronosyltransferase (UGT1A6), UGT1A6 (gene 54578); experiment: LTEA_HepaRG_UGT1A6: Life Technologies and Expression Analysis (LTEA) Assay for UDP glucuronosyltransferase (UGT1A6) using HepaRG (AID 2283539)
# In short: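 Expression was quantified by TaqMan qRT-PCR on Fluidigm arrays with ACTB/GAPDH/POLR2A normalization and bidirectional fitting against 0.5% DMSO. HepaRG cells (~100,000/well) were treated in duplicate for 48 h at eight half-log concentrations up to 100 uM in serum-free induction medium.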
# [15] = read-out: Protein phosphatase 2A (PPP2R4), PTPA (gene 5524); experiment: LTEA_HepaRG_PPP2R4: Life Technologies and Expression Analysis (LTEA) Assay for Protein phosphatase 2A (PPP2R4) using HepaRG (AID 2283522)
# In short: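 HepaRG, 48 h exposure, 8-pt half-log series from 100 uM, 0.5% DMSO vehicle, duplicates. Readout: PPP2R4 mRNA, Fluidigm qRT-PCR, housekeeping-normalized. Bidirectional curve fit vs DMSO baseline.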
# [16] = read-out: X-box binding protein 1 (XBP1), XBP1 (gene 7494); experiment: LTEA_HepaRG_XBP1: Life Technologies and Expression Analysis (LTEA) Assay for X-box binding protein 1 (XBP1) using HepaRG (AID 2283540)
# In short: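 XBP1 transcript by qRT-PCR (housekeeping-normalized: ACTB, GAPDH, POLR2A) after 48 h chemical treatment of HepaRG cells, 8-point half-log series topping at 100 uM, vehicle 0.5% DMSO. Gain and loss of signal fitted relative to DMSO.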
# [17] = read-out: Cellular tumor antigen p53 (Homo sapiens) (UniProt P04637); experiment: LTEA_HepaRG_TP53: Life Technologies and Expression Analysis (LTEA) Assay for Tumor Protein P53 (TP53) using HepaRG (AID 2283537)
# In short: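 Gain or loss of TP53 mRNA signal is scored relative to 0.5% DMSO after 48 h chemical treatment of HepaRG liver cells, tested in duplicate at eight half-log concentrations up to 100 uM.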
# [18] = read-out: UDP glucuronosyltransferase (UGT1A1), UGT1A1 (gene 54658); experiment: LTEA_HepaRG_UGT1A1: Life Technologies and Expression Analysis (LTEA) Assay for UDP glucuronosyltransferase (UGT1A1) using HepaRG (AID 2283538)
# In short: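 HepaRG, 48 h chemical exposure (top 100 uM, half-log 8-pt, 0.5% DMSO vehicle), duplicate wells; qRT-PCR (TaqMan, Fluidigm array) for UGT1A1 mRNA, housekeeping-normalized; bidirectional curve fit vs DMSO baseline.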
# [19] = read-out: sulfotransferase 2A1 (SULT2A1), SULT2A1 (gene 6822); experiment: LTEA_HepaRG_SULT2A1: Life Technologies and Expression Analysis (LTEA) Assay for sulfotransferase 2A1 (SULT2A1) using HepaRG (AID 2283531)
# In short: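 Expression change of SULT2A1, by qRT-PCR with three housekeeping-gene normalization, was scored bidirectionally versus DMSO. Cells: differentiated HepaRG, dosed in duplicate for 48 h across 8 points, highest 100 µM, half-log dilution, 0.5% DMSO.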
# Sequence of Signal transducer and activator of transcription 3 (Homo sapiens) (P40763 whole entry, looked up): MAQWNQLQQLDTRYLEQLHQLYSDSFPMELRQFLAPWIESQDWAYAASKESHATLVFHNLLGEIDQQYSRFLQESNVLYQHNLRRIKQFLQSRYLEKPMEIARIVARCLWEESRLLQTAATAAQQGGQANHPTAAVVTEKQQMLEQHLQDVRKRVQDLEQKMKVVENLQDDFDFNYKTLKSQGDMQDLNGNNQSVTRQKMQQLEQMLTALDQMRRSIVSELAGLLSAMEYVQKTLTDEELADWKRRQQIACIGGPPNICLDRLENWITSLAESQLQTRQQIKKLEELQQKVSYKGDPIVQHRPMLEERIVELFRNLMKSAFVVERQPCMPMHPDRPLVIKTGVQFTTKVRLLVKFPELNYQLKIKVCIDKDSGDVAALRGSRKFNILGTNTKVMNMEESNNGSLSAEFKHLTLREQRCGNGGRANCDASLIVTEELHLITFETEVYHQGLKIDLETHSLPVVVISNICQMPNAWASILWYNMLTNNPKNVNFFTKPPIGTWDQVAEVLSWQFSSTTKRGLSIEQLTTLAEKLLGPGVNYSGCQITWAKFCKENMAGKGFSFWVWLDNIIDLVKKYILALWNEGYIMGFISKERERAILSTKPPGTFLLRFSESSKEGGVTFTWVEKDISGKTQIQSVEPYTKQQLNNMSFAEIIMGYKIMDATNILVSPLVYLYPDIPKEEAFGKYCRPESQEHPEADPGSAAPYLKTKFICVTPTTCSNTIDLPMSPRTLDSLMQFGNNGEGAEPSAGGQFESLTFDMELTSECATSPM
# Sequence of Nuclear factor erythroid 2-related factor 2 (Homo sapiens) (Q16236 whole entry, looked up): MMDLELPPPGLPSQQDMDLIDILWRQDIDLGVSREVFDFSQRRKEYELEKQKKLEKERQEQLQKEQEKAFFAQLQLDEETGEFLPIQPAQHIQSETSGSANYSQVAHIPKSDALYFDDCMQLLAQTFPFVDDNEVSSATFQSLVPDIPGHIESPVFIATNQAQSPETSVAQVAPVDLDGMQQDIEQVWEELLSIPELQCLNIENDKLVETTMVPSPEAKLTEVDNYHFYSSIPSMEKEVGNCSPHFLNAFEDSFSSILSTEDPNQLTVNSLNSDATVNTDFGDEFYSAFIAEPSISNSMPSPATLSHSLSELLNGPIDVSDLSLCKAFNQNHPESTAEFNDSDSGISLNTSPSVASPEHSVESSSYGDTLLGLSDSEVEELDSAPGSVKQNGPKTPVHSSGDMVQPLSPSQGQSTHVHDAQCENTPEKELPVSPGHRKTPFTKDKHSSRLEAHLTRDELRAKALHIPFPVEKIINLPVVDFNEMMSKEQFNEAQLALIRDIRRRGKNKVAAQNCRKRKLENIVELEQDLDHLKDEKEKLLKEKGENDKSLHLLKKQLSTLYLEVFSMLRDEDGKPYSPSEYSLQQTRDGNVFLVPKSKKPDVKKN
# Sequence of Cellular tumor antigen p53 (Homo sapiens) (P04637 whole entry, looked up): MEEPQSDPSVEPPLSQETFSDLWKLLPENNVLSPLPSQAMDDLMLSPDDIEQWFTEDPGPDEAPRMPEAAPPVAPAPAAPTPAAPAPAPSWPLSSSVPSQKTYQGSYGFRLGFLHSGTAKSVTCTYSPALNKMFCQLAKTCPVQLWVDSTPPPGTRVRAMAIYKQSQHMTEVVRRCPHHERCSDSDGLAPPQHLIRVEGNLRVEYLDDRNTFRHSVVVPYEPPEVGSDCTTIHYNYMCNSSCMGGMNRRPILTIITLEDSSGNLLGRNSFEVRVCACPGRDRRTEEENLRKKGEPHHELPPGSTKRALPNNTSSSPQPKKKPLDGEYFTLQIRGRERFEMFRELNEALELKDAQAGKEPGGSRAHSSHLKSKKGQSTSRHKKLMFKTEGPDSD
smiles,measurement,setting,value
C/C=C/C=C/C(=O)O,outcome,[1],inactive
same,outcome,[2],inactive
same,outcome,[3],inactive
same,outcome,[4],inactive
same,outcome,[5],inactive
same,outcome,[6],inactive
same,outcome,[7],inactive
same,outcome,[8],inactive
same,outcome,[9],inactive
same,outcome,[10],inactive
same,outcome,[11],inactive
same,outcome,[12],inactive
same,outcome,[13],inactive
same,outcome,[14],inactive
Nc1nc(=S)c2[nH]cnc2[nH]1,outcome,[15],inactive
same,outcome,[1],inactive
same,outcome,[3],inactive
same,outcome,[4],inactive
same,AC50,[5],26.6 µM (active)
same,outcome,[6],inactive
same,outcome,[7],inactive
same,AC50,[8],11.4 µM (active)
same,outcome,[9],inactive
same,outcome,[10],inactive
same,outcome,[11],inactive
same,outcome,[12],inactive
same,AC50,[13],9.18 µM (active)
same,AC50,[14],5.91 µM (active)
same,AC50,[16],15.7 µM (active)
S=c1[nH]c2ccccc2s1,outcome,[15],inactive
same,outcome,[1],inactive
same,outcome,[2],inactive
same,outcome,[3],inactive
same,outcome,[4],inactive
same,outcome,[5],inactive
same,outcome,[6],inactive
same,outcome,[7],inactive
same,outcome,[8],inactive
same,outcome,[9],inactive
same,outcome,[10],inactive
same,outcome,[11],inactive
same,outcome,[12],inactive
same,outcome,[13],inactive
same,outcome,[17],inactive
same,outcome,[18],inactive
same,outcome,[14],inactive
same,outcome,[16],inactive
O=Cc1ccccc1C=O,outcome,[15],inactive
same,outcome,[1],inactive
same,outcome,[2],inactive
same,outcome,[3],inactive
same,outcome,[4],inactive
same,outcome,[5],inactive
same,outcome,[6],inactive
same,outcome,[7],inactive
same,outcome,[8],inactive
same,outcome,[19],inactive
same,outcome,[9],inactive
same,outcome,[10],inactive
same,outcome,[11],inactive
same,outcome,[12],inactive
same,outcome,[13],inactive
same,outcome,[14],inactive
same,outcome,[16],inactive
COC(=O)[C@H]1[C@H]2C[C@@H]3c4[nH]c5cc(OC)ccc5c4CCN3C[C@H]2C[C@@H](OC(=O)c2cc(OC)c(OC)c(OC)c2)[C@@H]1OC,outcome,[15],inactive
same,outcome,[1],inactive
same,AC50,[2],52.8 µM (active)
same,outcome,[3],inactive
same,outcome,[4],inactive
same,AC50,[5],42.2 µM (active)
same,outcome,[6],inactive
same,outcome,[7],inactive
same,AC50,[8],59 µM (active)
same,AC50,[19],62.8 µM (active)
same,outcome,[9],inactive
same,outcome,[10],inactive
same,outcome,[11],inactive
same,outcome,[12],inactive
same,AC50,[13],28.3 µM (active)
same,outcome,[17],inactive
same,AC50,[18],66.1 µM (active)
same,AC50,[14],55.3 µM (active)
CC(C)NCC(O)c1ccc(O)c(O)c1 (configuration not stated),AC50,[15],0.155 µM (active)
same,outcome,[1],inactive
same,AC50,[2],0.209 µM (active)
same,outcome,[3],inactive
same,outcome,[4],inactive
same,AC50,[5],0.2 µM (active)
same,outcome,[6],inactive
same,outcome,[7],inactive
same,AC50,[8],0.136 µM (active)
same,AC50,[19],0.194 µM (active)
same,outcome,[9],inactive
same,outcome,[10],inactive
same,outcome,[12],inactive
same,AC50,[13],0.179 µM (active)
same,outcome,[14],inactive
CCCCCCCCCCCCCCOS(=O)(=O)O,outcome,[15],inactive
same,outcome,[1],inactive
same,AC50,[2],80.6 µM (active)
same,AC50,[3],49.6 µM (active)
same,outcome,[4],inactive
same,outcome,[5],inactive
same,outcome,[6],inactive
same,outcome,[7],inactive
same,outcome,[8],inactive
same,outcome,[19],inactive
same,outcome,[9],inactive
same,outcome,[10],inactive
same,outcome,[11],inactive
same,outcome,[12],inactive
same,outcome,[13],inactive
same,outcome,[17],inactive
same,outcome,[18],inactive
same,outcome,[14],inactive
CC(C)(O)c1ccc(CNC(=O)c2cccnc2Oc2ccc(F)cc2)cc1,outcome,[15],inactive
same,outcome,[1],inactive
same,outcome,[2],inactive
same,outcome,[3],inactive
same,outcome,[4],inactive
same,outcome,[5],inactive
same,outcome,[6],inactive
same,outcome,[7],inactive
same,outcome,[8],inactive
same,outcome,[9],inactive
same,outcome,[10],inactive
same,outcome,[11],inactive
same,outcome,[12],inactive
same,outcome,[13],inactive
same,outcome,[17],inactive
same,AC50,[18],4.71 µM (active)
same,outcome,[14],inactive
